Values without a mark were called inactive. The source made the active and inactive calls. Calls follow the shape of the dose curve; as a rule, active = well fitted activation curve with a large enough effect; inconclusive = small, poorly fitted or top-dose-only effect; inactive = no such curve, though single readings can be large or run the other way.
assay: Confirmatory qHTS for Identification of Small Molecule Activators of Huntingtin-Antisense Promoter Activity; details: HEK293 HTT-AS promoter firefly luciferase reporter, 24 h; series mostly up to 57.5 µM; activity change, positive = activation: at the top concentration
In short: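 Activity normalized between vehicle control (0%) and zero RLU (-100%) from firefly luminescence (Dual-Glo). Compounds, up to 57.5 uM final, incubated 24 h at 37C on HEK293 reporter cells plated 24 h earlier.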
Potency is read from the fitted curve at half-maximal effect.

Row | SMILES | activity change, positive = activation | Potency
1 | COc1cc(C2C(C(=O)Nc3ccccc3C)=C(C)Nc3nc(SCc4cc(C)ccc4C)nn32)ccc1O (centres undefined) | -41.1% | 
2 | CCN(CC)S(=O)(=O)c1ccc(C(=O)NCCSc2c(-c3ccc(OC)cc3)[nH]c3ccccc23)cc1 | -9.42% | 
3 | O=C1CSC2(C(=O)N(Cc3cccc(C(F)(F)F)c3)c3ccccc32)N1c1ccc(F)c(F)c1 (centres undefined) | -57.6% | 
4 | CCOc1ccc(CNC(=O)c2ccc3nc(Cc4ccc(OC)cc4)oc3c2)cc1OC | -57.1% | 
5 | CCc1ccc(NC(=O)c2ccc(F)c(S(=O)(=O)NCc3ccc(Cl)c(Cl)c3)c2)cc1 | -17.2% | 
6 | CSc1cccc(NC(=O)C2CCN(C(=O)c3cnn(-c4ccccc4)c3-n3cccc3)CC2)c1 | -37.4% | 
7 | CCCc1cc(N2CCN(c3ccccc3)CC2)n2cnnc2n1 | -84.6% | 
8 | COc1ccc(Br)cc1CNC(=O)CSc1n[nH]c(-c2ccccc2)n1 | -62.6% | 
9 | CCc1ccc(NC(=O)C2CCCN2S(=O)(=O)c2ccc3c(c2)CCCC(=O)N3)cc1 (centres undefined) | -65.4% | 
10 | CSc1ccc(/C=C/c2nc3ccccc3n2S(=O)(=O)c2ccc(F)c(C)c2)cc1 |  | 0.135 µM (active)
11 | COc1ccc(-c2noc(N3CCC(C(=O)N4CCN(c5cccc(OC)c5)CC4)CC3)n2)cc1 | -80.5% | 
12 | O=C(Nc1ccc(F)c(Cl)c1)C1CCN(S(=O)(=O)c2ccc3c(c2)CCCN3C(=O)C2CCC2)CC1 | -22.8% | 
13 | Cn1c(=O)c2sccc2n2c(CCCC(=O)Nc3ccc(Oc4ccc(Cl)cc4)cc3)nnc12 | -57.8% | 
14 | CCCCC(=O)Nc1cccc(-c2nc3ccccc3s2)c1 |  | 3.01 µM (active)
15 | CCCCc1nc2cc(C=CC(=O)NO)ccc2n1CCN(CC)CC |  | 8.49 µM (active)
16 | COc1ccc(-c2nc3cc(NC(=O)Cc4ccc(Cl)cc4)ccc3o2)cc1OC | -40.8% | 
17 | COc1ccc2sc(N(Cc3cccnc3)C(=O)c3cccs3)nc2c1 | -46.8% | 
18 | Cc1cc(C)cc(NC(=O)Nc2cccs2)c1 |  | 3.38 µM (active)
19 | COc1ccc(C2C=C(c3ccc(Br)cc3)Nc3nnnn32)c(OC)c1 (centres undefined) | 3.76% | 
20 | Cc1csc2nc(COC(=O)c3ccccc3NC(=O)c3ccccc3Cl)cc(=O)n12 | 8.8% | 

Row | SMILES | activity change, positive = activation | Potency
21 | O=C(CSc1nc(-c2ccc(F)cc2)[nH]c1-c1ccccc1)Nc1ccccc1 | -48.9% | 
22 | CN(C)c1ccc(C(=C2C=CC(=[N+](C)C)C=C2)c2ccc(N(C)C)cc2)cc1 | -95.6% | 
23 | CC(C)c1ccc(NC(=O)C2CCN(c3nc(-c4ccc(C(C)C)cc4)no3)CC2)cc1 | -91.2% | 
24 | CCOc1ccc(C(=O)Nc2ccc3c(c2)CCCN3S(=O)(=O)c2ccc(C)cc2)cc1 | -48.7% | 
25 | O=C(NCCSc1c(-c2ccccc2)[nH]c2ccccc12)c1ccc(S(=O)(=O)N2CCOCC2)cc1 | -26.7% | 
26 | COc1cccc(N2CCN(C(=O)c3ccc4nc(N5CCC(C)CC5)sc4c3)CC2)c1 | -71.7% | 
27 | Cc1ccc(Cn2c(=O)c3ccccc3n3c(-c4cccc(O)c4)nnc23)cc1 | -25.1% | 
28 | CCc1ccc(CNC(=O)c2cc3cc(S(=O)(=O)N4CCCCC4)ccc3n2C)cc1 | -28.2% | 
29 | CC(=O)c1cccc(NS(=O)(=O)c2ccc3[nH]c4c(c3c2)CCCCC4)c1 | -89.9% | 
30 | CN(C)C(=O)COC(=O)Cc1ccc(OC(=O)c2ccc(N=C(N)N)cc2)cc1 | -9.99% | 
31 | Cc1oc(-c2cccc(Cl)c2)nc1CN1CCC(C(=O)NCCCN2CCN(c3ccc(F)cc3)CC2)CC1 | -80.7% | 
32 | COc1cc(OC)c(N(C)C(=O)c2cn(C3CCCC3)c(=O)c3c2c2ccccc2n3C)cc1Cl | -45% | 
33 | Cc1ccc(NC(=O)c2cc(S(=O)(=O)N3CCc4ccccc43)ccc2F)cc1Cl | -23.8% | 
34 | CN(C)Cc1c(C(=O)NCCOc2ccc(C(=O)NO)cc2)oc2ccccc12 |  | 7.57 µM (active)
35 | CC(=O)Nc1ccc(S(=O)(=O)Nc2cc(-c3cn4ccccc4n3)ccc2C)cc1 |  | 10.7 µM (active)
36 | Cc1ccc(C(=O)Nc2nnc(SCc3cc(=O)c4c(C)ccc(C)c4[nH]3)s2)cc1 | -35.2% | 
37 | COc1ccccc1N1CCN(C(=O)C2CCCN(S(=O)(=O)c3ccc4c(c3)oc(=O)n4C)C2)CC1 (centres undefined) | -45.3% | 
38 | NC(=O)Nc1cc(-c2ccc(CN3CCOCC3)cc2)sc1C(N)=O |  | 23.9 µM (active)
39 | COc1cc(NC(=O)Cn2c(=O)oc3cc(S(=O)(=O)N4CCCCCC4)ccc32)cc(OC)c1 | -39.7% | 
